Test [1] in a line: qHTS assay to identify small molecule antagonists of the androgen receptor (AR) signaling pathway using the MDA cell line in the presence of 0.5 nM R1881 - cell viability counter screen (AID 1259242). Also: nearly all actives have a fitted effect of over 45% in size. In outline: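 Live-cell protease fluorescence, CellTiter-Fluor, 30 min at 37C. Cells: MDA-kb2, 3,000/well, preincubated 5 hr. Compounds plus 0.5 nM R1881 final, 16 hr, 37C, 0% CO2.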
For orientation: Quantitative high-throughput screening tests each substance at several concentrations.

For test [2], the target named is Androgen receptor (Homo sapiens) (UniProt P10275). Put plainly: qHTS assay to identify small molecule antagonists of the androgen receptor (AR) signaling pathway using the MDA cell line in the presence of 0.5 nM R1881 (AID 1259243). Also: nearly all actives have a fitted effect of over 50% in size. Also: potency is read from the fitted curve at half-maximal effect. An outline of the steps:
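MDA-kb2, MMTV-luc (AR/GR elements); 3,000 cells/well; cpd + 0.5 nM R1881 final; 16 hr 37C, 0% CO2; ONE-Glo 30 min RT; luminescence.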

For test [3], the target named is Estrogen receptor (Homo sapiens) (UniProt P03372). Put plainly: qHTS assay to identify small molecule antagonists of the estrogen receptor alpha (ER-alpha) signaling pathway using the BG1 cell line in the presence of 0.1 nM 17-beta-estradiol (AID 1259244). Also: nearly all actives have a fitted effect of over 50% in size. An outline of the steps: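 Luminescence after ONE-Glo (30 min, room temperature) measured ERE-luciferase activity in VM7Luc4E2 cells treated 22 h with compound and 0.1 nM final 17beta-estradiol as stimulator.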

A short description of test [4]: qHTS assay to identify small molecule phospholipidosis (PLD) inducers (AID 1259344; active = well fitted curve in the direction sought with a large enough effect; an effect the other way counts as inactive or inconclusive). An outline of the steps:
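Cells (HepG2, 900 per well) attach for 4 h, receive LipidTOX Red and compound together, incubate 24 h at 37 C, are fixed 30 min with paraformaldehyde/Hoechst, then imaged at one site per well.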

The nature of test [5]: qHTS assay to identify small molecule HDAC inhibitors (AID 1259364).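 Also: wild-type HCT-116 cells with endogenous class I/II HDAC activity; top concentration of the series differs between compounds; nearly all actives have a fitted effect of over 45% in size.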 An outline of the steps: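 HCT-116 (wild type), 1,500 cells/well, overnight; compound 2 hr 37C 5% CO2; HDAC-Glo I/II reagent 30 min RT; luminescence readout.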
A short description of test [6]: qHTS assay to identify small molecule HDAC inhibitors - cell viability counter screen (AID 1259365). Also: series mostly up to about 92 µM; nearly all actives have a fitted effect of over 50% in size. An outline of the steps: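 Measured quantity is CellTiter-Glo luminescence from wild-type HCT-116 cells after compound incubation of 2hr at 37C, 5% CO2; reagent developed 30min at room temperature.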
Test [7] can be described thus: qHTS assay to identify small molecule agonists of the sonic hedgehog signaling (Shh) pathway - cell viability counter screen (AID 1259366). Also: nearly all actives have a fitted effect of over 50% in size. An outline of the steps:
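In quantitative high-throughput format, 3T3 Gli1-Luc cells were exposed to compounds for 24hr and multiplexed for viability using CellTiter-Fluor, incubated 1hr at 37C before the fluorescence read.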

Test [8] can be described thus: qHTS assay to identify small molecule antagonists of the sonic hedgehog signaling (Shh) pathway - cell viability counter screen (AID 1259367). Also: nearly all actives have a fitted effect of over 55% in size. In outline:
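Cytotoxicity was assessed in parallel with Shh reporter activity by measuring live-cell protease fluorescence (CellTiter-Fluor) in NIH/3T3 cells stably carrying Gli1-Luc, treated with compound under conditioned medium stimulation for 23 hr plus 1 hr reagent incubation.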

Test [9] is described as follows: qHTS assay to identify small molecule agonists of the sonic hedgehog signaling (Shh) pathway (AID 1259368; calls by dose curve;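 also: NIH/3T3-derived 3T3Gli1-Luc cells carrying a stable Gli1-driven firefly luciferase reporter; series mostly up to about 92 µM; nearly all actives have a fitted effect of over 15% in size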). In outline: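 Read-out: firefly luciferase luminescence from a Gli1 response element reporter stably integrated in NIH/3T3-derived 3T3Gli1-Luc cells, measured 30 min at room temperature after reagent addition. Compound exposure lasted 24 hr at 37 C, 5% CO2.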

Test [10] can be described thus: qHTS assay to identify small molecule antagonists of the sonic hedgehog signaling (Shh) pathway (AID 1259369; calls by dose curve; also: nearly all actives have a fitted effect of over 45% in size). An outline of the steps: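 Luminescence readout: firefly Luc under Gli1 response element in 3T3Gli1-Luc cells (NIH/3T3 clone). Antagonist mode, stimulation by conditioned medium; compound exposure 24hr at 37 C, 5% CO2.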
A short description of test [11]: qHTS assay to identify small molecule agonists of the androgen receptor (AR) signaling pathway in the presence of an antagonist - cell viability counter screen (AID 1259379).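 Also: MDA-kb2 human breast cancer cells carrying an MMTV luciferase reporter; series mostly up to about 92 µM; nearly all actives have a fitted effect of over 25% in size.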 An outline of the steps:
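Viability counter screen: CellTiter-Fluor fluorescence, measured in the same wells as the luciferase read-out. MDA-kb2 cells, 3,000/well, with nilutamide at 3.0uM final and compounds at 15 concentrations, 16 hr at 37C, 0% CO2.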

Test [12] is described as follows: qHTS assay to identify small molecule agonists of the estrogen receptor beta (ER-beta) signaling pathway - cell viability counter screen (AID 1259380). Also: nearly all actives have a fitted effect of over 30% in size. In outline:
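Luminescence read-out (CellTiter-Glo, 30 min, room temp) taken in the same wells as the beta-lactamase reporter assay; ER-beta-UAS-bla HEK293T cells exposed to DMSO-dissolved compounds for 16 hr at 37C in 2% charcoal-stripped FBS medium.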

The target in test [13] is Androgen receptor (Homo sapiens) (UniProt P10275). Put plainly: qHTS assay to identify small molecule agonists of the androgen receptor (AR) signaling pathway in the presence of an antagonist (AID 1259381; calls by dose curve; also: nearly all actives have a fitted effect of over 15% in size). An outline of the steps: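 Luciferase read-out (ONE-Glo, 30min room temperature) in MDA-kb2 MMTV-reporter cells; agonist mode run in presence of AR antagonist nilutamide, 3.0uM final. Compounds tested as 15-point series, 16hr exposure at 37C, 0% CO2.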

A short description of test [14]: qHTS assay to identify small molecule antagonists of the estrogen receptor beta (ER-beta) signaling pathway - cell viability counter screen (AID 1259382). Also: series mostly up to about 92 µM; nearly all actives have a fitted effect of over 55% in size. An outline of the steps: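 Luminescent ATP read-out (CellTiter-Glo, 30 min, RT) taken in the same wells as the bla reporter assay. HEK293T ER-beta-UAS-bla cells in 2% charcoal-stripped FBS were exposed to compounds with 1nM E2 for 16 hr at 37C.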

Test [15] addresses Estrogen receptor (Homo sapiens) (UniProt P03372). The experiment in a line: qHTS assay to identify small molecule agonists of the estrogen receptor alpha (ER-alpha) signaling pathway in the presence of an antagonist (AID 1259383; calls by dose curve; also: top concentration of the series differs between compounds; nearly all actives have a fitted effect of over 15% in size). An outline of the steps: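 Luciferase luminescence (ONE-Glo, 30min at room temperature) measured in VM7Luc4E2 cells after 22hr compound exposure at 15 concentrations, with 10.0nM ICI-182,780 final present; cells express endogenous ER-alpha and carry four EREs upstream of luciferase.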

Test [16] in a line: qHTS assay to identify small molecule agonists or antagonists of the thyroid stimulating hormone receptor (TSHR) signaling pathway - wild type cell line counter screen (AID 1259384; calls by dose curve). An outline of the steps:
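Wild-type HEK293 cells were plated 18 h at 37 C/5% CO2, pin-dosed with compound plus Ro20-1724 medium, held 30 min at room temperature, then given cAMP-d2 and anti-cAMP-cryptate; fluorescence was read after 1 h. Fifteen concentrations, triplicate.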

Test [17] has as its target Thyrotropin receptor (Homo sapiens) (UniProt P16473). Put plainly: qHTS assay to identify small molecule antagonists of the thyroid stimulating hormone receptor (TSHR) signaling pathway (AID 1259385; calls by dose curve; also: nearly all actives have a fitted effect of over 20% in size). An outline of the steps: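 TSHR-HEK293 cells were plated and held 18 h at 37C/5% CO2, then given compound plus Ro20-1724 and stimulated with TSH at 1.5 ng/mL final. After 30 min at room temperature, cAMP was detected with cAMP-d2/anti-cAMP-cryptate (1 h) by fluorescence.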

Test [18] can be described thus: qHTS assay to identify small molecule agonists of the estrogen receptor alpha (ER-alpha) signaling pathway in the presence of an antagonist - cell viability counter screen (AID 1259386). Also: series mostly up to about 92 µM; nearly all actives have a fitted effect of over 30% in size. In outline: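 Read-out: CellTiter-Fluor fluorescence after 1hr reagent incubation, measured in the same wells as the luciferase readout. VM7Luc4E2 cells were exposed to 15 compound concentrations with 10.0nM ICI-182,780 for 22hr at 37C.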

Test [19] has as its target Estrogen receptor beta (Homo sapiens) (UniProt Q92731). Put plainly: qHTS assay to identify small molecule agonists of the estrogen receptor beta (ER-beta) signaling pathway (AID 1259377; active = well fitted activation curve with a large enough effect in the signal ratio in the repeat runs, not every such curve was filed as active; the % refers to the signal ratio). In outline: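 Reporter cells (HEK293T, ER-beta-UAS-bla) receive compounds or DMSO after a 6 hr pre-incubation. They then incubate 16 hr at 37C/5% CO2, and fluorescence from LiveBLAzer B/G substrate is measured after 2 hours at room temperature.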

For test [20] the target is unchanged. Put plainly: qHTS assay to identify small molecule antagonists of the estrogen receptor beta (ER-beta) signaling pathway (AID 1259378; active = well fitted inhibition curve with a large enough effect in the signal ratio in the repeat runs, not every such curve was filed as active; the % refers to the signal ratio). In outline:
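ER-beta-UAS-bla HEK293T (GripTite) cells in 2% charcoal-stripped FBS medium were preincubated 6 hr at 37C, dosed with compound, then stimulated with 1 nM E2 (final) for 16 hr; beta-lactamase reporter read by B/G FRET fluorescence after 2 hr substrate loading.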

Where “and” joins values, the source holds several entries; their conditions need not be identical. Identical values can stand only once. Records with an inconclusive call do not appear. Calls of active or inactive are those of the source. Unless noted, calls follow the shape of the dose curve; as a rule, active = well fitted curve in the direction sought with a large enough effect in the repeat runs; inconclusive = weak or mixed curves; inactive = no such curve, though single readings can be large; an effect the other way counts as inactive or inconclusive.

Androgen receptor (Homo sapiens), sequence (P10275 whole entry, looked up): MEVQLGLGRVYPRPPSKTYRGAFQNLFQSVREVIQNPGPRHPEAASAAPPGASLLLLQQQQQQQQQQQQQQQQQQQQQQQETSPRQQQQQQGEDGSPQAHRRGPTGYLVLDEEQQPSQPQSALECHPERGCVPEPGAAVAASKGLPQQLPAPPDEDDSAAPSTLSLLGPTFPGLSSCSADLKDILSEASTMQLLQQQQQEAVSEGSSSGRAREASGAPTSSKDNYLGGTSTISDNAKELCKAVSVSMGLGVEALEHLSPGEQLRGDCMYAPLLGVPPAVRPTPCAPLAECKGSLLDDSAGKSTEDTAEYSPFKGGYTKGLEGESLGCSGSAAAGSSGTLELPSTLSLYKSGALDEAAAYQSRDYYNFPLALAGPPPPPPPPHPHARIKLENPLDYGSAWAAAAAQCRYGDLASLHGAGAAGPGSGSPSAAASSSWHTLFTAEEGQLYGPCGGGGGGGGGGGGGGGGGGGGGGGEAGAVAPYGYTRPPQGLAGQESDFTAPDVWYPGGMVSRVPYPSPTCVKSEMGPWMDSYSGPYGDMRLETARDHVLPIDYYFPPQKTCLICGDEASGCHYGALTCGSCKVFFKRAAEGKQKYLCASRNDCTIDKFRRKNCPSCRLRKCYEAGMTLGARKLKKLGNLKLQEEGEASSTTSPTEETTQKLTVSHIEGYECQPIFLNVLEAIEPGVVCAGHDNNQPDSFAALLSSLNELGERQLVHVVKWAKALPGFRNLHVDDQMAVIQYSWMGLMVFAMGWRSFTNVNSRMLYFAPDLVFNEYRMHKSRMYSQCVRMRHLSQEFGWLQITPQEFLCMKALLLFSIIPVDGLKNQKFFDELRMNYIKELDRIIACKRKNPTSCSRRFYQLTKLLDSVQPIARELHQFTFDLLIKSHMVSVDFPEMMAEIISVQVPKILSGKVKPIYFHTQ
Estrogen receptor beta (Homo sapiens), sequence (Q92731 whole entry, looked up): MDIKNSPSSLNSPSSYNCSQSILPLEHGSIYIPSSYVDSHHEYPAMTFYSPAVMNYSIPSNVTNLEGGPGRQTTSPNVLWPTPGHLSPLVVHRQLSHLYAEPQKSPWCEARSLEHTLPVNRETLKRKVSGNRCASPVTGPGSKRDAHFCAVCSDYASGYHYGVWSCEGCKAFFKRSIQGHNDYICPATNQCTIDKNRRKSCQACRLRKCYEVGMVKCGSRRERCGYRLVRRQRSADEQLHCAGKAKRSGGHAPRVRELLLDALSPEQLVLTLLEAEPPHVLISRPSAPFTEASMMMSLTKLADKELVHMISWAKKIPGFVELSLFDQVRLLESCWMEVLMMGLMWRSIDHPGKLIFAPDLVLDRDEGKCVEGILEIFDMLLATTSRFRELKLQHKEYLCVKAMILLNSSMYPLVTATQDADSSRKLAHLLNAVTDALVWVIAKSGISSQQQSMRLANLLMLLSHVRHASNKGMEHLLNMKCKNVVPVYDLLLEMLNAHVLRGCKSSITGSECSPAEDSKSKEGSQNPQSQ
Thyrotropin receptor (Homo sapiens), sequence (P16473 whole entry, looked up): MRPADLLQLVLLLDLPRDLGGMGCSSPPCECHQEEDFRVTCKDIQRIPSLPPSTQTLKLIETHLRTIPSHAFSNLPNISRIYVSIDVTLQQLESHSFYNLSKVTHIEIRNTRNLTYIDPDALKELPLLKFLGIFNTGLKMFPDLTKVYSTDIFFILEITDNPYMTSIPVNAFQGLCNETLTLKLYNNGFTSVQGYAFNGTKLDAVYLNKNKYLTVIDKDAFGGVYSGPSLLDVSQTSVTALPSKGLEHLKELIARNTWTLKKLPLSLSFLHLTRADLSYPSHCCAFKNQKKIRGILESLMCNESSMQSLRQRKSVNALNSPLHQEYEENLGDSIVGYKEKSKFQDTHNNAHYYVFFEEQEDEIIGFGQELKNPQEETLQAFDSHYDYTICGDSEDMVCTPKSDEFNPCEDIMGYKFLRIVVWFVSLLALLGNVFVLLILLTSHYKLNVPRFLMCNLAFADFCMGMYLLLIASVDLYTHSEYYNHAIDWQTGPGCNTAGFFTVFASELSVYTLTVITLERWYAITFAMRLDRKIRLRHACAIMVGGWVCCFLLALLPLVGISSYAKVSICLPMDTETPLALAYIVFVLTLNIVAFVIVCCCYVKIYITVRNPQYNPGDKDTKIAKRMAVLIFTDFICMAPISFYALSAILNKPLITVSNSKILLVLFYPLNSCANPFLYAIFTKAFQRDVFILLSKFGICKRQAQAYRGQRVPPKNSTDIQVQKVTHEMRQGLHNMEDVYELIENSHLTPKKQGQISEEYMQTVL
Estrogen receptor (Homo sapiens), sequence (P03372 whole entry, looked up): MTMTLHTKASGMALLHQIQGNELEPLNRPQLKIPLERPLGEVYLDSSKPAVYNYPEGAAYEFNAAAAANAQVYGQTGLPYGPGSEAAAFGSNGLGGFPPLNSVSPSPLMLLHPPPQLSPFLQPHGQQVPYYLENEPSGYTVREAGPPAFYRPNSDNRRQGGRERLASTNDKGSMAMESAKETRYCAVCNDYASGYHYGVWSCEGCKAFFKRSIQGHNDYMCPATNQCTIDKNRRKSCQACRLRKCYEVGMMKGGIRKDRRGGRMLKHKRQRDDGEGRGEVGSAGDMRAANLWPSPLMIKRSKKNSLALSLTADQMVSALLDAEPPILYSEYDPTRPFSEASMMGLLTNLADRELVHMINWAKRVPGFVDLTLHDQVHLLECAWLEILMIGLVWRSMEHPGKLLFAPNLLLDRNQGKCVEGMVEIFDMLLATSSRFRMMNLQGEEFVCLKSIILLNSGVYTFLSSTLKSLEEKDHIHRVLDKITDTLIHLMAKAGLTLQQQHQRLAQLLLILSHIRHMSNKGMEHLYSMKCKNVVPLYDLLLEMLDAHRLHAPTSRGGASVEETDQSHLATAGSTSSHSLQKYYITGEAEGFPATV

On to `CCCCC1(COC(=O)CCC(=O)O)C(=O)N(c2ccccc2)N(c2ccccc2)C1=O`, for which the Potency entry in test [1], in test [2], in [3], in test [4], in test [5] and in [6] was “inactive” throughout. Also, the Potency entry in test [7], in test [8], in test [10], in test [11], in test [12] and in test [13] was “inactive” each time. For the same compound, the Potency entry in test [14], in test [15], in test [16], in test [17] and in [18] was “inactive” each time. The compound was classed as inactive in test [9].
Regarding `CN(C)CCOC(c1ccccc1)c1ccccc1`, the Potency entry in test [1], in test [2], in [3], in [4], in test [5] and in test [7] was “inactive” throughout. Moreover, the Potency result in test [8], in [10], in test [19], in test [20], in test [11] and in test [12] was “inactive” in each case. The Potency result in test [13], in test [14], in [15], in [16], in test [17] and in test [18] was “inactive” each time. Moreover, the compound was called inactive in test [9].
Turning to `CN(C)C(=O)Nc1ccc(Cl)c(Cl)c1`, the Potency result in test [1], in [3], in test [4], in test [5], in test [6] and in test [7] was “inactive” in each case. The Potency entry in test [8], in [10], in [11], in test [12], in test [13] and in test [14] was “inactive” in each case. Also, the Potency entry in test [15], in test [16], in test [17] and in test [18] was “inactive” throughout. Moreover, in test [2], the Potency was 30.5 µM (active) and 27.3 µM (active) and 23.7 µM (active). Moreover, the call in [9] was inactive.
Regarding `CN1[C@@H]2CC(OC(=O)[C@H](CO)c3ccccc3)C[C@H]1[C@@H]1O[C@@H]12` (stereo not given in full), the Potency result in test [1], in test [3], in test [4], in [5], in test [6] and in [7] was “inactive” in each case. Besides, the Potency result in test [8], in test [10], in [11], in [12], in [14] and in [15] was “inactive” in each case. The Potency entry in test [16], in [17] and in [18] was “inactive” in each case. Also, the call in test [9] was inactive.
In the case of `CC12CCC(CC1)C(C)(C)O2`, the Potency result in test [1], in test [3], in test [4], in [5], in test [6] and in [7] was “inactive” each time. Also, the Potency entry in test [8], in [10], in [11], in test [12], in test [14] and in test [15] was “inactive” in each case. Also, the Potency result in [16], in test [17] and in [18] was “inactive” each time. The result in test [9] was inactive.
Take `CCCCCCCC(=O)OCC(COC(=O)CCCCCCC)OC(=O)CCCCCCC`: the Potency result in [1], in test [3], in test [4], in test [5], in [6] and in test [7] was “inactive” throughout. Further, the Potency entry in test [8], in test [10], in [19], in [20], in [11] and in [12] was “inactive” each time. The Potency entry in test [14], in test [15], in test [16], in test [17] and in test [18] was “inactive” in each case. Further, the compound was called inactive in [9].

The values above are taken from PubChem BioAssay (Tox21).
